Our source for the growth inhibition, inhibition and outcome values is PubChem BioAssay.

Assay [1] in a line: antimalarial activity against Dd2 strain (AID 2302;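 active means growth inhibition above 50% at the single 2 µM test dose, taken to imply half-maximal potency below 2 µM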;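 further: 0% = DMSO untreated growth and 100% = chloroquine plus artemisinin killed control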). The following applies: P. falciparum Dd2 in RBCs, LDH growth readout, 72 h; at 2 µM; active compounds read high.
Assay [2] is described as follows: human hepatoma cell viability loss – ATP luminescence, cytotoxicity control for P. falciparum antimalarial project, primary screen (AID 2303;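 active means inhibition above 50%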;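 further: 0% = DMSO wells and 100% = digitonin-killed cells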). The following applies: HepG2 viability, 24-48 h, at 10 µM, active compounds read high.
For assay [3], the target named is L-lactate dehydrogenase (Plasmodium falciparum (isolate CDC / Honduras)) (UniProt Q27743). In words: PfLDH activity inhibition – cell lysate, 3D7 strain, counter-screen for P. falciparum growth inhibition project (AID 2304).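 Further: 0% = vehicle and 100% = reference inhibitor.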 The note with it: P. falciparum 3D7 crude extract, LDH APAD/NBT absorbance; at 2 µM; active compounds read high.
Chain of L-lactate dehydrogenase (Plasmodium falciparum (isolate CDC / Honduras)) (Q27743 whole entry, looked up): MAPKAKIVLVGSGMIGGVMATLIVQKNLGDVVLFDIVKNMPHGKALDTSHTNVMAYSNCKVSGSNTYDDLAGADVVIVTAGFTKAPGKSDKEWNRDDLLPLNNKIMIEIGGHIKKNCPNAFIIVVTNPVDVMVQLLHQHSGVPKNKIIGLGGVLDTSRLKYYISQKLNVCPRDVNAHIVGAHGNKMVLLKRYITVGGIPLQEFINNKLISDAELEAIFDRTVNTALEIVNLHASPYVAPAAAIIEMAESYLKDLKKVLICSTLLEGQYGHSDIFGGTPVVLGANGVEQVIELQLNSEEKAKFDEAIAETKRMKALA
Assay [4] can be described thus: inhibition of 3D7 malaria parasite growth – strain 3D7 (AID 2306).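 Further: 0% = DMSO wells and 100% = chloroquine plus artemisinin control wells.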 The following applies: P. falciparum 3D7 erythrocytic growth, LDH absorbance, 72 h; at 2 µM; active compounds read high.
Assay [5] addresses Calcium-dependent protein kinase 1 (Plasmodium falciparum (isolate 3D7)) (UniProt P62344). As to the kind of experiment: PfCDPK1 kinase inhibitors, biochemical, TCAMS library (AID 1159585; cut-off not given, nearly all actives have IC50 up to about 0.98 µM;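 further: inhibitors leave more ATP so luminescence rises with inhibition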). The note with it: recombinant PfCDPK1, Kinase-Glo ATP depletion luminescence. (In Kinase-Glo more light means more ATP remaining.)
Assay [6] deals with Plasmodium falciparum protein kinase 6 (PK6, PF3D7_1337100) (UniProt Q8IDW1). In words: PfPK6 kinase inhibitors, biochemical, TCAMS library (AID 1159586). The note with it: recombinant PfPK6, Kinase-Glo ATP depletion luminescence.
Chain of Plasmodium falciparum protein kinase 6 (PK6, PF3D7_1337100) (Q8IDW1 1-305): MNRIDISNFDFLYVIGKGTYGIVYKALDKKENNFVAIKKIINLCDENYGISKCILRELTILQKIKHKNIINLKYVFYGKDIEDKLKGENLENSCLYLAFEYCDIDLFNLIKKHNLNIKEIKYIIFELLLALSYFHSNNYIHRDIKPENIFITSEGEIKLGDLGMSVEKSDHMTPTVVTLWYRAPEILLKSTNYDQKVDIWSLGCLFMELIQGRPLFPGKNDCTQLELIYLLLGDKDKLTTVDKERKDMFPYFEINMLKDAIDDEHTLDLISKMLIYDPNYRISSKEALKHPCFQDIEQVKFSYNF
Assay [7] addresses Protein kinase 7 (PK7), Plasmodium falciparum 3D7 (PF3D7_0213400) (UniProt Q7YTF7). As to the kind of experiment: inhibition of Plasmodium PK7 catalytic activity – biochemical, TCAMS antimalarial set, Kinase-Glo luminescence (AID 1159587). The following applies: recombinant PfPK7, Kinase-Glo ATP depletion luminescence.
Assay [8] addresses Calcium-dependent protein kinase 4 (Plasmodium falciparum (isolate 3D7)) (UniProt Q8IBS5). As to the kind of experiment: PfCDPK4 kinase inhibitors, biochemical, TCAMS library (AID 1159588; cut-off not given, nearly all actives have IC50 up to about 0.91 µM). The note with it: recombinant PfCDPK4, Kinase-Glo ATP depletion luminescence.

Unmarked numbers belong to inactive results. For some of these results: Potency and affinity values are given separately. Active and inactive are the calls of the source. Unless noted, how the calls were made is not given here.

Chain of Protein kinase 7 (PK7), Plasmodium falciparum 3D7 (PF3D7_0213400) (Q7YTF7 1-343): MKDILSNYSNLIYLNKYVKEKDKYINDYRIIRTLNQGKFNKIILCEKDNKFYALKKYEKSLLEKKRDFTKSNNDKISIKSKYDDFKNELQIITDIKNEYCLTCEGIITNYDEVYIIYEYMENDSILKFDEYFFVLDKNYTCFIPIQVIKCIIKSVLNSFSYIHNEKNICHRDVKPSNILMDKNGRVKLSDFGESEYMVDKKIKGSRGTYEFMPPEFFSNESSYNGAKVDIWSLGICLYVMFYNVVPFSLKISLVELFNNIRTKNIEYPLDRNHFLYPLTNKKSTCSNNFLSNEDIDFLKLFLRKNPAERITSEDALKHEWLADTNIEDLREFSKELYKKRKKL
Chain of Calcium-dependent protein kinase 1 (Plasmodium falciparum (isolate 3D7)) (P62344 whole entry, looked up): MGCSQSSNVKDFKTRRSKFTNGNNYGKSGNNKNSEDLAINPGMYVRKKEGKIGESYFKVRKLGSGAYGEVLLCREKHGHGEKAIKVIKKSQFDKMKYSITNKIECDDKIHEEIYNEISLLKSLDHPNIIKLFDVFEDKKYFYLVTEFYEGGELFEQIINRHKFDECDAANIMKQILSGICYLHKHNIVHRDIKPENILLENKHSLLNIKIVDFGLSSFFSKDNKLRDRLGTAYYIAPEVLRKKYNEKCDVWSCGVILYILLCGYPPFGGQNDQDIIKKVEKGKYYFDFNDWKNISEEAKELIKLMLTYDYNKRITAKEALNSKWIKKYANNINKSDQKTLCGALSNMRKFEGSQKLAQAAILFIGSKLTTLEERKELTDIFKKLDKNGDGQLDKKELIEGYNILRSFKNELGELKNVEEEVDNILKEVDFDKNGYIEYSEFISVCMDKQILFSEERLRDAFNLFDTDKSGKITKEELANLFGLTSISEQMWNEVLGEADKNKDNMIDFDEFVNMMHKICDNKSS
Chain of Calcium-dependent protein kinase 4 (Plasmodium falciparum (isolate 3D7)) (Q8IBS5 whole entry, looked up): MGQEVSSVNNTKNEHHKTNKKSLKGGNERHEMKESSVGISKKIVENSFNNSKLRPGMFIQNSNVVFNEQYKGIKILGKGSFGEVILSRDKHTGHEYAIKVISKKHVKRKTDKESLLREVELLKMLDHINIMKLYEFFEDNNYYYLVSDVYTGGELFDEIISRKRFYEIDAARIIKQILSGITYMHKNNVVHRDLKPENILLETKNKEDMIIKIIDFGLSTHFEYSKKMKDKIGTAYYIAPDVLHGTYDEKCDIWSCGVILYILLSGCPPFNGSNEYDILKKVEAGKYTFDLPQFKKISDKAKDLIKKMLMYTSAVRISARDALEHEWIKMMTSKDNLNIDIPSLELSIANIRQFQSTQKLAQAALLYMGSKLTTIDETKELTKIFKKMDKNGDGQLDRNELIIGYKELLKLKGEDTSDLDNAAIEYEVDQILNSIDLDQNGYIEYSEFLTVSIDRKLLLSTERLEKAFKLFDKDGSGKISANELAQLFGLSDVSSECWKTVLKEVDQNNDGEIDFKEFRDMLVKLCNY

The inhibition is the drop in the measured response relative to a control, in per cent. Consider `CS(=O)(=O)c1ccccc1CNC(=O)c1cccc(-c2ccc(-c3nc4ccc(C(F)(F)F)cc4[nH]3)cc2)c1`, for which the growth inhibition is 7% in assay [1] and 95% (active) in assay [4]. Moreover, the inhibition in assay [2] was 86% (active); in assay [3], 3%. Also, the outcome in assay [5], in assay [6], in assay [7] and in assay [8] was inactive.

Regarding `O=C(c1cc2ccccc2o1)N1CCc2cc3nccc(N4CCN5CCC[C@H]5C4)c3cc21`, the growth inhibition was 101% (active) in assay [1] and 99% (active) in assay [4]. For the same molecule, the values for the inhibition in assay [2] and in assay [3] were 62% (active) and 2%, respectively. Also, the outcome in assay [5], in assay [6], in assay [7] and in assay [8] was inactive.

In the case of `CN(C(=O)c1ccccc1)[C@@H]1c2cc(C#N)ccc2OC(C)(C)[C@H]1O`, the growth inhibition in assay [1] was 4%; in assay [4] it was 97% (active). Besides, the values for the inhibition in assay [2] and in assay [3] were 8% and -3%, respectively. The outcome in assay [5], in assay [6], in assay [7] and in assay [8] was inactive.

`O=C(Cc1cccc2ccccc12)NC1CCN(c2ccnc3cc(Cl)ccc23)C1` (stereo not given): the growth inhibition in assay [1] is 97% (active); in assay [4] it was 82% (active). The inhibition in assay [2] is 13%; in assay [3], -2%. Moreover, the outcome in assay [5], in assay [6], in assay [7] and in assay [8] was inactive.

Take `COc1ccc2nccc([C@@H](O)CN3CCC(NCc4nc5c(F)cccc5[nH]4)CC3)c2c1`: the growth inhibition in assay [1] was 6%; in assay [4] it was 103% (active). Also, the inhibition in assay [2] is -6%; in assay [3] it was -7%. For the same molecule, the result in assay [5], in assay [6], in assay [7] and in assay [8] was inactive.

On to `COc1ccc2c(c1)CC1CN(CCCCNC(=O)c3ccc(NC(=O)c4cc(Cl)cc(Cl)c4)cc3)CCN1C2` (stereo not given), for which the growth inhibition in assay [1] was 57% (active); in assay [4], 101% (active). For the same molecule, the figures for the inhibition in assay [2] and in assay [3] were 7% and 1%, respectively. Also, the result in assay [5], in assay [6], in assay [7] and in assay [8] was inactive.

On to `O=C(Nc1ccc(-c2cncc(NCCCN3CCCC3)c2)cc1)c1ccccc1`, for which the growth inhibition in assay [1] is 49%; in assay [4], 94% (active). Moreover, the inhibition in assay [2] was -1%; in assay [3], -2%. The outcome in assay [5], in assay [6], in assay [7] and in assay [8] was inactive.

In the case of `COc1ccc(CNC(=O)c2cc3c(=O)n4ccccc4nc3n(CCc3ccccc3)c2=N)cc1`, the growth inhibition in assay [1] is 22%; in assay [4], 99% (active). The inhibition in assay [2] was 26%; in assay [3] it was -4%. The result in assay [5], in assay [6], in assay [7] and in assay [8] was inactive.

On to `CC(=O)Oc1c(C2CCN(CCCCNC(=O)c3ccc(NC(=O)c4ccc(Cl)cc4)cc3)CC2)ccc2c1CCCC2`, for which the growth inhibition in assay [1] is 80% (active); in assay [4] it was 100% (active). The inhibition was 21% in assay [2] and 2% in assay [3]. In addition, the outcome in assay [5], in assay [6], in assay [7] and in assay [8] was inactive.

With `CCc1cn(C)c2c(N3CCCC3=O)cc(C(=O)N[C@@H](Cc3ccccc3)[C@H](O)CNCc3cccc(OC)c3)cc12`, the growth inhibition was 97% (active) in assay [1] and 96% (active) in assay [4]. The inhibition is 7% in assay [2] and 0% in assay [3]. Besides, the result in assay [5], in assay [6], in assay [7] and in assay [8] was inactive.

Take `O=C(Nc1cccc(CN2CCCN(CC3CCCCC3)CC2)c1)c1cc2ccccc2s1`: the growth inhibition in assay [1] is 15%; in assay [4], 96% (active). Further, the inhibition in assay [2] was 29%; in assay [3], 0%. For the same molecule, the outcome in assay [5], in assay [6], in assay [7] and in assay [8] was inactive.

Turning to `O=C(NCCc1ccccc1)N(Cc1ccccc1-c1ccc(CNC2CCCC2)cc1)C1CCN(Cc2ccccc2)CC1`, the growth inhibition is 95% (active) in assay [1] and 96% (active) in assay [4]. In addition, the results for the inhibition in assay [2] and in assay [3] were 96% (active) and 1%, respectively. Also, the result in assay [5], in assay [6], in assay [7] and in assay [8] was inactive.

Take `CCCC1N=C(N)N=C(N)N1c1ccc(Cl)cc1` (stereo not given): the growth inhibition in assay [1] was -2%; in assay [4], 96% (active). The inhibition in assay [2] was 14%; in assay [3], 5%. For the same molecule, the result in assay [5], in assay [6], in assay [7] and in assay [8] was inactive.

For `CC1=C(C(=O)OC(C)C)C(c2ccccc2Cl)C2=C(CC(c3ccccc3)CC2=O)N1` (stereo not given), the growth inhibition is 84% (active) in assay [1] and 93% (active) in assay [4]. Further, the figures for the inhibition in assay [2] and in assay [3] were 15% and 1%, respectively. Besides, the outcome in assay [5], in assay [6], in assay [7] and in assay [8] was inactive.

Consider `CN1CCN(c2cc3c(Nc4ccc5c(cnn5Cc5ccccc5)c4)ncnc3cn2)CC1`, for which the results for the growth inhibition in assay [1] and in assay [4] were 35% and 88% (active), respectively. Moreover, the figures for the inhibition in assay [2] and in assay [3] were 9% and 5%, respectively. In addition, the outcome in assay [5], in assay [6], in assay [7] and in assay [8] was inactive.

For the molecule `COc1cc2c(cc1OC)C(c1ccc(Br)cc1)CN(C)CC2` (stereo not given), the figures for the growth inhibition in assay [1] and in assay [4] were -3% and 86% (active), respectively. Moreover, the figures for the inhibition in assay [2] and in assay [3] were 8% and -3%, respectively. Moreover, the outcome in assay [5], in assay [6], in assay [7] and in assay [8] was inactive.

For `Cc1ccc(O)c(Nc2c3c(c(C#N)c4nc5ccccc5n24)CCC3)c1`, the growth inhibition in assay [1] is 2%; in assay [4], 85% (active). Besides, the inhibition in assay [2] is 7%; in assay [3] it was -3%. Also, the result in assay [5], in assay [6], in assay [7] and in assay [8] was inactive.

`Cc1ccc(CNC(=O)[C@H](CC(C)C)Nc2cc(C)nc(NCc3ccccc3C)n2)cc1`: the growth inhibition in assay [1] was 35%; in assay [4] it was 87% (active). The inhibition is 3% in assay [2] and 1% in assay [3]. The outcome in assay [5], in assay [6], in assay [7] and in assay [8] was inactive.

Take `COc1ccc2c(NCCc3ccccc3)cc(-c3ccccc3)nc2c1`: the growth inhibition is 1% in assay [1] and 98% (active) in assay [4]. The inhibition in assay [2] was 13%; in assay [3], 2%. Moreover, the outcome in assay [5], in assay [6], in assay [7] and in assay [8] was inactive.

Turning to `CC(C)C[C@H](NC(=O)c1cc(-c2ccc(C(C)(C)C)cc2)no1)C(=O)O` (tested in a mixture with another compound), the growth inhibition is 6% in assay [1] and 95% (active) in assay [4]. In addition, the inhibition was 3% in assay [2] and -3% in assay [3]. Besides, the result in assay [5], in assay [6], in assay [7] and in assay [8] was inactive.
